From PubChem BioAssay AID1159580 (chemical genetic matrix, 2015)
Out of some 5,500 compounds screened, about 2,000 (36%) were called active. About 18% were inconclusive and are not listed. No stated cut-off is given here; in the data, active means normalized growth mostly below about 0.91 (no sharp cut-off); inconclusive means no clear call, values can overlap the other calls; inactive means mostly above about 0.92. This is one part of the list.

Test: chemical genetic growth profiling, strain panel (AID 1159580);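 further: tested at 20 µM; growth read once vehicle control cultures reached saturation at 30 °C; 1 = growth at the plate median or of vehicle wells; lower values mean less growth of the strain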
Conditions: growth OD

Measured: normalized growth

COc1ccc(-c2cc(=O)c3c(O)cc(O[C@@H]4O[C@H](CO[C@H]5O[C@H](C)[C@@H](O)[C@H](O)[C@@H]5O)[C@@H](O)[C@H](O)[C@H]4O)cc3o2)cc1O
inactive: S. cerevisiae deletion strains, locus YKL009W, strain mrt4, hits give low values 0.981 | S. cerevisiae deletion strains, locus YKL068W, hits give low values 0.973 | S. cerevisiae deletion strains, locus YKL085W, strain MDH1 (second series), hits give low values 0.991 | S. cerevisiae deletion strains, locus YKL085W, strain MDH1, hits give low values 0.991 | S. cerevisiae deletion strains, locus YKL160W, strain elf1, hits give low values 1 | S. cerevisiae deletion strains, locus YKL190W, strain CNB1, hits give low values 0.994 | S. cerevisiae deletion strains, locus YKR001C, strain vps1, hits give low values 1.02 | S. cerevisiae deletion strains, locus YKR026C, strain gcn3, hits give low values 1.01 | S. cerevisiae deletion strains, locus YKR091W, strain srl3, hits give low values 1.02 | S. cerevisiae deletion strains, locus YLL001W, strain dnm1, hits give low values 1 | S. cerevisiae deletion strains, locus YLL026W, hits give low values 1.01 | S. cerevisiae deletion strains, locus YLL041C, strain sdh2, hits give low values 1.01 | S. cerevisiae deletion strains, locus YLR027C, strain aat2, hits give low values 1.01 | S. cerevisiae deletion strains, locus YLR039C, strain RIC1, hits give low values 0.954 | S. cerevisiae deletion strains, locus YLR058C, strain SHM2, hits give low values 0.986 | S. cerevisiae deletion strains, locus YLR102C, strain apc9, hits give low values 0.996 | S. cerevisiae deletion strains, locus YLR113W, strain HOG1, hits give low values 1.03 | S. cerevisiae deletion strains, locus YLR221C, strain rsa3, hits give low values 1.01 | S. cerevisiae deletion strains, locus YLR258W, strain gsy2, hits give low values 1.03 | S. cerevisiae deletion strains, locus YLR262C, strain YPT6 (second series), hits give low values 1.03 | S. cerevisiae deletion strains, locus YLR262C, strain YPT6, hits give low values 0.949 | S. cerevisiae deletion strains, locus YLR268W, strain sec22, hits give low values 1 | S. cerevisiae deletion strains, locus YLR320W, strain mms22, hits give low values 1.03 | S. cerevisiae deletion strains, locus YLR330W, strain CHS5, hits give low values 0.981 | S. cerevisiae deletion strains, locus YLR342W, strain FKS1 (second series), hits give low values 1.01 | S. cerevisiae deletion strains, locus YLR342W, strain FKS1, hits give low values 1.03 | S. cerevisiae deletion strains, locus YLR357W, strain rsc2, hits give low values 1.03 | S. cerevisiae deletion strains, locus YLR370C, strain arc18, hits give low values 1.01 | S. cerevisiae deletion strains, locus YLR371W, strain rom2, hits give low values 0.999 | S. cerevisiae deletion strains, locus YLR384C, strain iki3, hits give low values 1.03 | S. cerevisiae deletion strains, locus YLR418C, strain cdc73, hits give low values 0.979 | S. cerevisiae deletion strains, locus YML016C, strain PPZ1, hits give low values 0.994 | S. cerevisiae deletion strains, locus YML032C, strain rad52, hits give low values 1.02 | S. cerevisiae deletion strains, locus YML120C, strain ndi1, hits give low values 1.01 | S. cerevisiae deletion strains, locus YML124C, strain tub3, hits give low values 1 | S. cerevisiae deletion strains, locus YMR058W, strain fet3, hits give low values 1.01 | S. cerevisiae deletion strains, locus YMR078C, strain ctf18, hits give low values 0.993 | S. cerevisiae deletion strains, locus YMR125W, strain sto1, hits give low values 1.03 | S. cerevisiae deletion strains, locus YMR129W, hits give low values 1 | S. cerevisiae deletion strains, locus YMR205C, strain PFK2, hits give low values 1.03 | S. cerevisiae deletion strains, locus YMR223W, strain ubp8, hits give low values 0.989 | S. cerevisiae deletion strains, locus YMR231W, strain pep5, hits give low values 1.02 | S. cerevisiae deletion strains, locus YMR307W, strain GAS1, hits give low values 1.07 | S. cerevisiae deletion strains, locus YNL067W, strain RPL9B, hits give low values 1.04 | S. cerevisiae deletion strains, locus YNL071W, strain lat1, hits give low values 1.03 | S. cerevisiae deletion strains, locus YNL128W, strain TEP1, hits give low values 1.01 | S. cerevisiae deletion strains, locus YNL183C, strain NPR1, hits give low values 0.989 | S. cerevisiae deletion strains, locus YNL209W, strain ssb2, hits give low values 1.01 | S. cerevisiae deletion strains, locus YNL233W, strain BNI4, hits give low values 1.01 | S. cerevisiae deletion strains, locus YNL248C, strain rpa49, hits give low values 1 | S. cerevisiae deletion strains, locus YNL250W, strain rad50, hits give low values 1 | S. cerevisiae deletion strains, locus YNL271C, strain bni1, hits give low values 0.999 | S. cerevisiae deletion strains, locus YNL298W, strain CLA4, hits give low values 0.985 | S. cerevisiae deletion strains, locus YNL307C, strain MCK1, hits give low values 1 | S. cerevisiae deletion strains, locus YNL322C, strain KRE1 (second series), hits give low values 1.02 | S. cerevisiae deletion strains, locus YNL322C, strain KRE1, hits give low values 1 | S. cerevisiae deletion strains, locus YNR049C, strain mso1, hits give low values 1.01 | S. cerevisiae deletion strains, locus YNR052C, strain pop2, hits give low values 1 | S. cerevisiae deletion strains, locus YOL006C, strain TOP1, hits give low values 1.08 | S. cerevisiae deletion strains, locus YOL012C, strain htz1 1.47 | S. cerevisiae deletion strains, locus YOL147C, strain pex11, hits give low values 0.974 | S. cerevisiae deletion strains, locus YOR001W, strain rrp6, hits give low values 1.03 | S. cerevisiae deletion strains, locus YOR061W, strain CKA2, hits give low values 0.993 | S. cerevisiae deletion strains, locus YOR069W, strain VPS5, hits give low values 0.987 | S. cerevisiae deletion strains, locus YOR070C, strain gyp1, hits give low values 1.02 | S. cerevisiae deletion strains, locus YOR080W, strain dia2, hits give low values 1.03 | S. cerevisiae deletion strains, locus YOR083W, strain WHI5, hits give low values 0.992 | S. cerevisiae deletion strains, locus YOR106W, strain vam3, hits give low values 0.983 | S. cerevisiae deletion strains, locus YOR136W, strain idh2, hits give low values 1.01 | S. cerevisiae deletion strains, locus YOR144C, strain elg1, hits give low values 1 | S. cerevisiae deletion strains, locus YOR184W, strain ser1, hits give low values 1.01 | S. cerevisiae deletion strains, locus YOR231W, strain MKK1, hits give low values 1 | S. cerevisiae deletion strains, locus YOR265W, strain rbl2, hits give low values 1.02 | S. cerevisiae deletion strains, locus YOR270C, strain vph1, hits give low values 0.983 | S. cerevisiae deletion strains, locus YOR290C, strain snf2, hits give low values 1.02 | S. cerevisiae deletion strains, locus YOR316C, strain cot1, hits give low values 0.997 | S. cerevisiae deletion strains, locus YPL051W, strain arl3, hits give low values 1.01 | S. cerevisiae deletion strains, locus YPL055C, strain LGE1, hits give low values 1.07 | S. cerevisiae deletion strains, locus YPL078C, strain atp4, hits give low values 0.998 | S. cerevisiae deletion strains, locus YPL106C, strain sse1, hits give low values 1.05 | S. cerevisiae deletion strains, locus YPL240C, strain hsp82, hits give low values 1.03 | S. cerevisiae deletion strains, locus YPL241C, strain CIN2, hits give low values 0.986 | S. cerevisiae deletion strains, locus YPL256C, strain CLN2, hits give low values 0.987 | S. cerevisiae deletion strains, locus YPR119W, strain clb2, hits give low values 1 | S. cerevisiae deletion strains, locus YPR141C, strain kar3, hits give low values 0.972 | S. cerevisiae deletion strains, locus YPR163C, strain tif3, hits give low values 0.992 | S. cerevisiae deletion strains, locus YPR167C, strain met16, hits give low values 1.01 | S. cerevisiae deletion strains, strain wtn01, hits give low values 0.997 | S. cerevisiae strains, strain wild type, hits give low values 1
